Test [1] in a line: qHTS drug screen for cell cycle checkpoint inhibitors in PARPi-resistant BRCA-mutant ovarian cancer cell lines. (AID 1963452). To be noted: PEO1/OlaR viability, CellTiter-Glo luminescence, 96 h, stronger effect = lower value. The method, boiled down: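 PEO1, PEO4 and PEO1/OlaR ovarian cancer cells, 600 per well, exposed 96 h at 37C to a dilution series. Viability read by CellTiter-Glo luminescence, normalized to DMSO and empty wells; activity summarized as Z-AUC.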
For orientation: In qHTS, concentration-response curves come from the screen itself.

A short description of test [2]: qHTS for identification of novel therapeutic agents for treatment of microphthalmiaassociated transcription factor (MiT) renal cell carcinoma (RCC) (AID 1963991). To be noted: CellTiter-Glo, 48 h, stronger effect = lower value. In a few lines:
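Three TFE3-fusion RCC cell lines (UOK109, UOK124, UOK145), 500 cells/well, were exposed to the 1912-compound MIPE 4.0 library for 48 hours at 37 C. Viability was read by CellTiter-Glo luminescence, normalised to DMSO (100%) and empty wells (0%), with 11-concentration curve fits.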

Setting [3] is: measured here: PEO1 parental Z-AUC.
[4] abbreviates: TFE3-RCC UOK109 viability, measured here: UOK109 Z-AUC.
Where [5] appears, read: TFE3-RCC viability, measured here: UOK124 Z-AUC.
[6] abbreviates: TFE3-RCC viability, measured here: UOK145 Z-AUC.

Records with an inconclusive call do not appear. The source made the active and inactive calls. The call rests on the fitted dose curve.

As for `CNC1CCC(N(Cc2cccc(-c3ccncc3)c2)C(=O)c2sc3c(F)ccc(F)c3c2Cl)CC1` (stereo not given), the Z-AUC is -0.961 (inactive) in test [1], -0.582 in test [1] (setting [3]) and -1.33 in test [1] (measured here: PEO4 Z-AUC).

For the compound `N[C@@]1(C(=O)O)CS(=O)(=O)[C@H]2[C@H](C(=O)O)[C@H]21`, the Z-AUC in test [1] is -0.18 (inactive); in test [1] (setting [3]) it was 0.223; in test [1] (measured here: PEO4 Z-AUC) it was 0.235.

With `CC(C(=O)O)c1ccc(-c2ccccc2)c(F)c1` (stereo not given), the Z-AUC in test [1] is 0.668 (inactive); in test [1] (setting [3]), 0.939; in test [1] (measured here: PEO4 Z-AUC), 1.4.

`COc1cccc(-c2cc(=O)c3ccccc3o2)c1N`: the Z-AUC in test [1] was -0.672 (inactive); in test [1] (setting [3]) it was -0.47; in test [1] (measured here: PEO4 Z-AUC), -0.869.

For the compound `O=C(NCc1ccncc1)C12C[C@H]3C[C@@H](C1)CC(c1ccc(Cl)cc1)(C3)C2`, the Z-AUC in test [1] is 0.0323 (inactive); in test [1] (setting [3]) it was 0.866; in test [1] (measured here: PEO4 Z-AUC), 0.86.

For the compound `O=C(O)CCC1CCC(c2cc(F)ccc2F)(S(=O)(=O)c2ccc(Cl)cc2)CC1` (stereo not given), the values for the Z-AUC in test [1], in test [1] (setting [3]) and in test [1] (measured here: PEO4 Z-AUC) were 1.02 (inactive), 0.969 and 0.83, respectively.

On to `CC(C)(C)C(=O)Oc1ccc2c(c1)nc(NC(=O)c1cccc([N+](=O)[O-])c1)n2CCCO`, for which the Z-AUC was -0.205 (inactive) in test [1], 0.0755 in test [1] (setting [3]) and -0.141 in test [1] (measured here: PEO4 Z-AUC).

As for `O=C(NCc1ccccc1)c1csc(Nc2ccncn2)n1`, the Z-AUC is -0.615 (inactive) in test [1], 0.117 in test [1] (setting [3]) and 0.922 in test [1] (measured here: PEO4 Z-AUC).

In the case of `O=c1cc(N2CCOCC2)oc2c(-c3cccc4c3sc3ccccc34)cccc12`, the Z-AUC in test [1] is 0.27 (inactive); in test [1] (setting [3]), 0.135; in test [1] (measured here: PEO4 Z-AUC), 0.0636.

On to `CC(C)C[C@H](CC(=O)O)C(=O)N[C@@H](Cc1c[nH]c2ccccc12)C(=O)N[C@@H](C)c1ccccc1`, for which the figures for the Z-AUC in test [1], in test [1] (setting [3]) and in test [1] (measured here: PEO4 Z-AUC) were 1.58 (inactive), 1.54 and 1.63, respectively.

As to `CC(C)OC(=O)C(C)(C)Oc1ccc(C(=O)c2ccc(Cl)cc2)cc1`, the Z-AUC in test [1] is -0.547 (inactive); in test [1] (setting [3]) it was -0.458; in test [1] (measured here: PEO4 Z-AUC), 0.0191.

With `O=c1c(O)c(-c2ccc(O)cc2)oc2cc(O)cc(O)c12`, the Z-AUC in test [1] was 0.889 (inactive); in test [1] (setting [3]) it was 1.15; in test [1] (measured here: PEO4 Z-AUC), 1.73.

Regarding `COc1ccc(-c2cc(=O)c3c(O)cc(O)cc3o2)cc1O`, the figures for the Z-AUC in test [1], in test [1] (setting [3]) and in test [1] (measured here: PEO4 Z-AUC) were 0.388 (inactive), 0.498 and 0.413, respectively.

In the case of `C[C@H](NC(=O)c1sccc1OCc1ccc(Cl)cc1)c1ccccc1`, the Z-AUC in test [1] was 0.368 (inactive); in test [1] (setting [3]), -0.143; in test [1] (measured here: PEO4 Z-AUC) it was -0.0391.

Regarding `Cc1c(NC(=O)c2ccc(C(C)(C)C)cc2)cccc1-c1cn(C)c(=O)c(Nc2ccc(C(=O)N3CCOCC3)cc2)n1`, the Z-AUC was 1.16 (inactive) in test [1], 0.745 in test [1] (setting [3]) and 0.879 in test [1] (measured here: PEO4 Z-AUC).

Regarding `O=C(Nc1ccccc1-c1cn2c(CN3CCNCC3)csc2n1)c1cnc2ccccc2n1`, the values for the Z-AUC in test [1], in test [1] (setting [3]) and in test [1] (measured here: PEO4 Z-AUC) were 0.244 (inactive), 0.118 and -0.298, respectively.

Consider `COC(=O)[C@@H]1[C@H]2C[C@H]3c4[nH]c5ccccc5c4CCN3C[C@@H]2CC[C@@H]1O`, for which the Z-AUC in test [1] was 0.808 (inactive); in test [1] (setting [3]), 0.498; in test [1] (measured here: PEO4 Z-AUC), 0.659.

Take `c1ccc2c(Cc3c[nH]c4ccccc34)c[nH]c2c1`: the Z-AUC in test [1] was 0.829 (inactive); in test [1] (setting [3]), 0.126; in test [1] (measured here: PEO4 Z-AUC) it was -0.359.

`CC1(C)CCC2=C(O1)c1ccccc1C(=O)C2=O`: the figures for the Z-AUC in test [1], in test [1] (setting [3]) and in test [1] (measured here: PEO4 Z-AUC) were 0.0983 (inactive), -0.291 and 0.134, respectively.

As for `O=c1c(-c2ccc(O)cc2)coc2cc(O)ccc12`, the Z-AUC in test [1] was 1.12 (inactive); in test [1] (setting [3]), 1.51; in test [1] (measured here: PEO4 Z-AUC), 1.78. For the same compound, the values for the z-score in test [2] (setting [4]), in test [2] (setting [5]) and in test [2] (setting [6]) were 0.875, 0.542 and 0.636, respectively.

With `C=C1C(=O)OC(CCCCCCCC)C1C(=O)O` (stereo not given), the Z-AUC in test [1] was 0.778 (inactive); in test [1] (setting [3]), 0.453; in test [1] (measured here: PEO4 Z-AUC), 0.342. The z-score in test [2] (setting [4]) worked out at 0.725; in test [2] (setting [5]) it was 0.792; in test [2] (setting [6]), 0.524.

For the compound `CC(C)(C)c1cc(C(=O)O)c(NC(=O)Nc2ccc3[nH]ncc3c2)s1`, the values for the Z-AUC in test [1], in test [1] (setting [3]) and in test [1] (measured here: PEO4 Z-AUC) were -0.548 (inactive), -0.418 and -0.766, respectively. The z-score was 0.185 in test [2] (setting [4]), -0.00808 in test [2] (setting [5]) and 0.16 in test [2] (setting [6]).

As for `O=c1cc(-c2ccccc2)oc2cc(O)cc(O)c12`, the Z-AUC is 1.05 (inactive) in test [1], 1.12 in test [1] (setting [3]) and 1.3 in test [1] (measured here: PEO4 Z-AUC). The z-score in test [2] (setting [4]) came out at 0.364; in test [2] (setting [5]), 0.638; in test [2] (setting [6]), 0.538.

For `COc1ccc(Cc2ccc(NC(N)=O)cc2)cc1-c1cccc(Cl)c1`, the Z-AUC in test [1] was 0.65 (inactive); in test [1] (setting [3]), -0.098; in test [1] (measured here: PEO4 Z-AUC), 0.315. In addition, the values for the z-score in test [2] (setting [4]), in test [2] (setting [5]) and in test [2] (setting [6]) were 0.762, 0.853 and 0.582, respectively.

In the case of `COc1cc2ncnc(-n3nc(-c4ccccn4)nc3N)c2cc1OC`, the Z-AUC is -0.168 (inactive) in test [1], 0.627 in test [1] (setting [3]) and 0.697 in test [1] (measured here: PEO4 Z-AUC).

Regarding `CC(C)(C)OC(=O)N[C@H]1CCCCCC=C[C@@H]2C[C@@]2(C(=O)NS(=O)(=O)C2CC2)NC(=O)[C@@H]2C[C@@H](OC(=O)N3Cc4cccc(F)c4C3)CN2C1=O`, the figures for the Z-AUC in test [1], in test [1] (setting [3]) and in test [1] (measured here: PEO4 Z-AUC) were 0.565 (inactive), 0.658 and 1.2, respectively. Besides, the z-score in test [2] (setting [4]) came to 0.6; in test [2] (setting [5]), 0.826; in test [2] (setting [6]), 2.04.

For the compound `O=C1C[C@@H](c2ccc(O)cc2)Oc2cc(O)cc(O)c21`, the figures for the Z-AUC in test [1], in test [1] (setting [3]) and in test [1] (measured here: PEO4 Z-AUC) were 0.649 (inactive), 1.18 and 1.28, respectively. Besides, the z-score was determined as 0.38 in test [2] (setting [4]), 0.851 in test [2] (setting [5]) and 0.18 in test [2] (setting [6]).

Take `COc1ccc(C2CC(c3ccccc3)=NN2c2ccc(S(N)(=O)=O)cc2)cc1` (stereo not given): the Z-AUC in test [1] was -0.424 (inactive); in test [1] (setting [3]), -0.864; in test [1] (measured here: PEO4 Z-AUC), -0.548.

`COc1ccc2cc(-c3nc(-c4ccc(S(C)=O)cc4)[nH]c3-c3ccncc3)ccc2c1` (stereo not given): the Z-AUC in test [1] was -0.0857 (inactive); in test [1] (setting [3]), -0.107; in test [1] (measured here: PEO4 Z-AUC), -0.281.

For `CN1[C@@H]2CCC[C@@H]1CC(NC(=O)c1nn(C)c3ccccc13)C2` (stereo not given in full), the Z-AUC was -0.105 (inactive) in test [1], -0.292 in test [1] (setting [3]) and 0.149 in test [1] (measured here: PEO4 Z-AUC). Further, the z-score was 0.506 in test [2] (setting [4]), 0.637 in test [2] (setting [5]) and 0.0896 in test [2] (setting [6]).

On to `CC(C)C(=O)Nc1ncc(-c2cc(C(F)F)nn2-c2c(Cl)cccc2Cl)s1`, for which the Z-AUC in test [1] was -0.482 (inactive); in test [1] (setting [3]), 0.209; in test [1] (measured here: PEO4 Z-AUC), 0.42.

For the compound `Oc1ccc(C2=Cc3ccc(O)cc3OC2)cc1`, the Z-AUC in test [1] was -0.664 (inactive); in test [1] (setting [3]), -0.782; in test [1] (measured here: PEO4 Z-AUC), -0.812.

Source of the values: PubChem BioAssay (NCATS).
